The results in this text go back to publication PMC7862700, “An all-to-all approach to the identification of sequence-specific readers for epigenetic DNA modifications on cytosine”.

Holding throughout (assay): DAPPL (digital affinity profiling via proximity ligation, sequencing); 10 mM Tris-HCl pH 7.5, 50 mM NaCl, 1 mM DTT, 4% glycerol, room temperature, 30 min; GST-TFs on glutathione beads, 16-mer random dsDNA library, 0.1% formaldehyde crosslink after washing; high values mean tight binding
Conditions in all cases: protein: recombinant; tags: N-terminal GST; dsDNA, one strand shown

In test [1] the target is T1, FLI1 (Homo sapiens, UniProt Q01543 1-452).
T1 sequence: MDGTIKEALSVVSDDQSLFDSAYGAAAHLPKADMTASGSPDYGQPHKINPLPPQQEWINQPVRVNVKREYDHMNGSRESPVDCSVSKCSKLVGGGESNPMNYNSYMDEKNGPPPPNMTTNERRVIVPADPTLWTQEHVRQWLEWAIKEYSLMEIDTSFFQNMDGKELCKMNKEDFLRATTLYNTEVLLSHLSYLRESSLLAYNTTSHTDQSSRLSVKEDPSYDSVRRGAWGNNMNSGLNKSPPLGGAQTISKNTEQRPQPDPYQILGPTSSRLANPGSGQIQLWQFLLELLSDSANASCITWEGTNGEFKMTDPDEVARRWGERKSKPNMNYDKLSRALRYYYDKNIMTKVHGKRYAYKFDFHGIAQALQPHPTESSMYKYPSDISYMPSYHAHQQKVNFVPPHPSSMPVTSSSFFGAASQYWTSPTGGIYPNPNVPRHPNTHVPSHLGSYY
The method, boiled down:
(§1)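 Pools of DNA-barcoded human transcription factors, expressed in yeast as GST fusions on glutathione beads and combined with a tag-only sample, were incubated with 200 nmole of a 16-mer random double-stranded DNA library. Incubation took 30 min at room temperature in Tris/NaCl/DTT/glycerol buffer and was followed by washing, 0.1% formaldehyde crosslinking, proximity ligation (BsaI/T4 ligase, 1 h, 37 °C), PCR amplification and sequencing on an Illumina NextSeq500. Binding signal is the ratio of a hexamer's read frequency for a factor to its frequency for the tag-only sample.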

Test [2] has as its target T2, GABPA (Homo sapiens, UniProt Q06546 1-454).
T2 sequence: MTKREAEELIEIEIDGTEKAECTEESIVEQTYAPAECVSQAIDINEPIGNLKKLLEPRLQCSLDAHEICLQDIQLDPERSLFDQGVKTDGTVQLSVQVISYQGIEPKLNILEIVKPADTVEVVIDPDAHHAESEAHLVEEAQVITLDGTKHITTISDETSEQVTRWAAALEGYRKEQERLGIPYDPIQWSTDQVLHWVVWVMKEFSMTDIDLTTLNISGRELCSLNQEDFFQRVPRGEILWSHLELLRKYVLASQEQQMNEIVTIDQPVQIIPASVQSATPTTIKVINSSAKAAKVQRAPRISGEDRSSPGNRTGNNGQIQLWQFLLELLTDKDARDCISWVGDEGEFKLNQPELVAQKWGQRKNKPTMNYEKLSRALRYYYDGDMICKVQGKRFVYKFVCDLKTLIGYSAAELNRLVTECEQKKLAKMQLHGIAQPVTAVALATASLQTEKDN
The method, boiled down: as §1

For test [3], the target named is T3, ERG (Homo sapiens, UniProt P11308 1-479).
T3 sequence: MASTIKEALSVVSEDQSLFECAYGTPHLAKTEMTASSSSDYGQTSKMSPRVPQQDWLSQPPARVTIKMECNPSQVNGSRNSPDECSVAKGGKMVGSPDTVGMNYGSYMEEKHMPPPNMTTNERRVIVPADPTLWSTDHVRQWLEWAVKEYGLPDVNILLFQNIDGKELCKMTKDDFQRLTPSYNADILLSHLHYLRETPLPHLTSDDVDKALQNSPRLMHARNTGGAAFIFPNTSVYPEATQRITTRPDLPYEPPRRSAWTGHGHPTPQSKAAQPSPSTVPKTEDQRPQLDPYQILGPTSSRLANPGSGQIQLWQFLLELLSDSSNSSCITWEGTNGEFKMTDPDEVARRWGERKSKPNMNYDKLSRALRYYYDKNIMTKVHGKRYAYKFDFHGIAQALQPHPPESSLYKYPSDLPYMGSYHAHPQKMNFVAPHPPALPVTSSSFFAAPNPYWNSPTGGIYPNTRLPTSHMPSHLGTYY
An outline of the steps:
as §1

Test [4] has as its target ELF1 (Homo sapiens, UniProt P32519 1-619). The method, boiled down: as §1
Test [5] concerns the target SPIB (Homo sapiens, UniProt Q01892 1-262). The method, boiled down: as §1
The target in test [6] is ETV5 (Homo sapiens, UniProt P41161 1-510). An outline of the steps: as §1
ETV5, sequence (P41161 whole entry): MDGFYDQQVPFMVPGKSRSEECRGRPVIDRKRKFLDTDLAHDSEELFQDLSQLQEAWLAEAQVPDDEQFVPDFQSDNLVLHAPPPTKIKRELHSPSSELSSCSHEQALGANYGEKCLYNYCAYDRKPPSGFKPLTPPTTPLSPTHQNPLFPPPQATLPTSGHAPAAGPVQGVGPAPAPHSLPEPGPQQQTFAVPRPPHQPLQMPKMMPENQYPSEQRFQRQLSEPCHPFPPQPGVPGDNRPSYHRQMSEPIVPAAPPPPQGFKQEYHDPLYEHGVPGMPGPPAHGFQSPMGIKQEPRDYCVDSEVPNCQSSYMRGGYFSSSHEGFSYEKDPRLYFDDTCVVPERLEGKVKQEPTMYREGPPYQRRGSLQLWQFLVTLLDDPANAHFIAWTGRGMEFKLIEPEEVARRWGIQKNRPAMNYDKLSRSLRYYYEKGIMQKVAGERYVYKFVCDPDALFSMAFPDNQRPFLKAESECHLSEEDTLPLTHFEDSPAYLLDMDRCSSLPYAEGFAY
The target in test [7] is T4, SPIC (Homo sapiens, UniProt Q8N5J4 1-248).
T4 sequence: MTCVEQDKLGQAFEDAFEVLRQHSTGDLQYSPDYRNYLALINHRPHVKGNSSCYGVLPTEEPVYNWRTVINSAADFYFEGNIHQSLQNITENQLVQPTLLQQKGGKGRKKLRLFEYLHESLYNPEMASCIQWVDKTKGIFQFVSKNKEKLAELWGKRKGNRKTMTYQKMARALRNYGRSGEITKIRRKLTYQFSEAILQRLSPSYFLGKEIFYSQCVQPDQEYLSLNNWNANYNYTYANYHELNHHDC
An outline of the steps:
as §1

The target of test [8] is ELF4 (Homo sapiens, UniProt Q99607 1-663). The method, boiled down:
as §1

Test [9] addresses ETV1 (Homo sapiens, UniProt P50549 1-477). The method, boiled down:
as §1

For test [10], the target named is T5, SPDEF (Homo sapiens, UniProt O95238 1-335).
T5 sequence: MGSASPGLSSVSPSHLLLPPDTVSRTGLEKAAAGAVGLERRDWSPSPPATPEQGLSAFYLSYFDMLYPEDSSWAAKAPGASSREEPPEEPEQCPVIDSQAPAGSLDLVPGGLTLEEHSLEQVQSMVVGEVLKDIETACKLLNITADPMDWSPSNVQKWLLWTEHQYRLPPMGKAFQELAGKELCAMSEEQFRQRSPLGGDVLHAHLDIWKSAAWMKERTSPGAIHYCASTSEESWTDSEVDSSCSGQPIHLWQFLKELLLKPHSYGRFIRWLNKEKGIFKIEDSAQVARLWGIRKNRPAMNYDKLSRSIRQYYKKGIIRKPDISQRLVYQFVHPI
An outline of the steps: as §1

Test [11] deals with T6, ELF5 (Homo sapiens, UniProt Q9UKW6-2 1-255).
T6 sequence: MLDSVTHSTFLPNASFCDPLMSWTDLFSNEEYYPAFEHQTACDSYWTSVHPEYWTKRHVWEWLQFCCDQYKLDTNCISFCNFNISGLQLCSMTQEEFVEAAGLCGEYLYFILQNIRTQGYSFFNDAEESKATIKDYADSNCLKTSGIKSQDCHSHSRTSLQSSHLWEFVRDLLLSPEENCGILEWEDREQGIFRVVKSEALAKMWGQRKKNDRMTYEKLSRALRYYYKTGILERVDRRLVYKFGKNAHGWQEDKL
An outline of the steps: as §1

The target in test [12] is T7, EHF (Homo sapiens, UniProt Q9NZC4 1-300).
T7 sequence: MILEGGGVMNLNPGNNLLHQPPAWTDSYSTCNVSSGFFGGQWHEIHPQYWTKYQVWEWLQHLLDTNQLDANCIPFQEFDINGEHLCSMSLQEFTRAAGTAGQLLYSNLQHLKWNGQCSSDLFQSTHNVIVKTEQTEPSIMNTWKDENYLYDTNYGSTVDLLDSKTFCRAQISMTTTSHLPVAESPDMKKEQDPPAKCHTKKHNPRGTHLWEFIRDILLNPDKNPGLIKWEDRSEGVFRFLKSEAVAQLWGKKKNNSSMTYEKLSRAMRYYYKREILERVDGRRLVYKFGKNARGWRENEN
The method, boiled down: as §1

Test [13] concerns the target SPI1 (Homo sapiens, UniProt P17947 1-270). An outline of the steps: as §1
For test [14], the target named is T8, FEV (Homo sapiens, UniProt Q99581 1-238).
T8 sequence: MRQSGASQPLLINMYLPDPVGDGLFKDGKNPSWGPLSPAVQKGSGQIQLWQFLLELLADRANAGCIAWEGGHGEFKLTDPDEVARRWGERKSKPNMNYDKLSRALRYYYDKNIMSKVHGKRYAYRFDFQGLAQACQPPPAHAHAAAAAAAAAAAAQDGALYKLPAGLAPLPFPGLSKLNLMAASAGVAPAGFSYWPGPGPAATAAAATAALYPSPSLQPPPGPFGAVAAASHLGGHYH
An outline of the steps:
as §1

For test [15], the target named is T9, ERF (Homo sapiens, UniProt P50548 1-548).
T9 sequence: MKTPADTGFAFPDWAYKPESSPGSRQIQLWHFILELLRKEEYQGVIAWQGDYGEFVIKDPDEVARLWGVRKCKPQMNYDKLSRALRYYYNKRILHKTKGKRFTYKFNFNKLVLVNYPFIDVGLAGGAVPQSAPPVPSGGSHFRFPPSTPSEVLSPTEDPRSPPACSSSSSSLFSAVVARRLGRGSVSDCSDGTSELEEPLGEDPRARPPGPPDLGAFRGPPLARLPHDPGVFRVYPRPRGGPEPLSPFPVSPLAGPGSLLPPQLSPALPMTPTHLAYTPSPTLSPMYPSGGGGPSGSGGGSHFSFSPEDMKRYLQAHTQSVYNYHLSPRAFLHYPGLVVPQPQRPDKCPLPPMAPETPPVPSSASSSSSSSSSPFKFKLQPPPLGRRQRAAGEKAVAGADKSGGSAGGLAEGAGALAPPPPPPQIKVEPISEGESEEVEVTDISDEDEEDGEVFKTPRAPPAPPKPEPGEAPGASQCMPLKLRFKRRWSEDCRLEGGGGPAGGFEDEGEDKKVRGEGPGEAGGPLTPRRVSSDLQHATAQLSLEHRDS
An outline of the steps: as §1

Test [16] addresses T10, ETV3L (Homo sapiens, UniProt Q6ZN32 1-361).
T10 sequence: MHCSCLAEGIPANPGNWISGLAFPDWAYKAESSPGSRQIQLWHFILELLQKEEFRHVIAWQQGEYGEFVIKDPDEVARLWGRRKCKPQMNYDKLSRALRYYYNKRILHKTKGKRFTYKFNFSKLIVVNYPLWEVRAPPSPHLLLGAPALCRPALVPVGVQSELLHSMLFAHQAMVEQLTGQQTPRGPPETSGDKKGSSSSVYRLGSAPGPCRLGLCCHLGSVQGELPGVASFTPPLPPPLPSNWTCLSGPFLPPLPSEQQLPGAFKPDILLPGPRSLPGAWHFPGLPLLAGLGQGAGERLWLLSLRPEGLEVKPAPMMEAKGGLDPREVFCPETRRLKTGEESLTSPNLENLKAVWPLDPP
An outline of the steps:
as §1

Test [17] has as its target T11, ETS2 (Homo sapiens, UniProt P15036 1-469).
T11 sequence: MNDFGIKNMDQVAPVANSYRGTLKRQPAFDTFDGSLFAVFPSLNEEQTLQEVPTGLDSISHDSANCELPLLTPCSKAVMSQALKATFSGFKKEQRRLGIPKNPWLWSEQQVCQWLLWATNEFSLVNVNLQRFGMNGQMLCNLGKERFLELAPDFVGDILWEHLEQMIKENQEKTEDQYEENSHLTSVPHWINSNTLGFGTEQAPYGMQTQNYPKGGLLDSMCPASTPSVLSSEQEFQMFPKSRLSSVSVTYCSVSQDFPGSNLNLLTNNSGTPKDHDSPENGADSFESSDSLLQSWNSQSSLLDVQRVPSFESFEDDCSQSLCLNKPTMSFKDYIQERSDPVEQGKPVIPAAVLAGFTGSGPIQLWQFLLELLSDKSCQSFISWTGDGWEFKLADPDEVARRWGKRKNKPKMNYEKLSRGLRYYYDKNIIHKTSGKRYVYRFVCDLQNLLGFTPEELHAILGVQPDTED
An outline of the steps:
as §1

Test [18] has as its target ETV6 (Homo sapiens, UniProt P41212 1-452). The method, boiled down:
as §1

ELF1, sequence (P32519 whole entry): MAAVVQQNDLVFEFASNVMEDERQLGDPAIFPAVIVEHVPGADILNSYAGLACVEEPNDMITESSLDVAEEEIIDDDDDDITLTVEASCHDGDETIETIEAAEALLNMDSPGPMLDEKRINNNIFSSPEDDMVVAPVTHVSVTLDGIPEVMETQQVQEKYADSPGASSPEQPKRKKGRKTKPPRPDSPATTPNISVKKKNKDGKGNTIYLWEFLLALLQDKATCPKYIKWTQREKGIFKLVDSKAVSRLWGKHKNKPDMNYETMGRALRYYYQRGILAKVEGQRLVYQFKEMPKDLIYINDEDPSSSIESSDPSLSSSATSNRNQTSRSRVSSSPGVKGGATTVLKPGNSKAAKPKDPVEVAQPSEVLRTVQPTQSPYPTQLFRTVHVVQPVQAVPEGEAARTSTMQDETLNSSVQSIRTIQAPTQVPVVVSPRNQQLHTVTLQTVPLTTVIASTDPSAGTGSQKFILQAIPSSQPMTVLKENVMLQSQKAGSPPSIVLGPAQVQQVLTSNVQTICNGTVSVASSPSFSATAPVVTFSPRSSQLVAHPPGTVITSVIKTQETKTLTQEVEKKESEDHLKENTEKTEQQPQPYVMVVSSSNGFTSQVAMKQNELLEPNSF
ELF4, sequence (Q99607 whole entry): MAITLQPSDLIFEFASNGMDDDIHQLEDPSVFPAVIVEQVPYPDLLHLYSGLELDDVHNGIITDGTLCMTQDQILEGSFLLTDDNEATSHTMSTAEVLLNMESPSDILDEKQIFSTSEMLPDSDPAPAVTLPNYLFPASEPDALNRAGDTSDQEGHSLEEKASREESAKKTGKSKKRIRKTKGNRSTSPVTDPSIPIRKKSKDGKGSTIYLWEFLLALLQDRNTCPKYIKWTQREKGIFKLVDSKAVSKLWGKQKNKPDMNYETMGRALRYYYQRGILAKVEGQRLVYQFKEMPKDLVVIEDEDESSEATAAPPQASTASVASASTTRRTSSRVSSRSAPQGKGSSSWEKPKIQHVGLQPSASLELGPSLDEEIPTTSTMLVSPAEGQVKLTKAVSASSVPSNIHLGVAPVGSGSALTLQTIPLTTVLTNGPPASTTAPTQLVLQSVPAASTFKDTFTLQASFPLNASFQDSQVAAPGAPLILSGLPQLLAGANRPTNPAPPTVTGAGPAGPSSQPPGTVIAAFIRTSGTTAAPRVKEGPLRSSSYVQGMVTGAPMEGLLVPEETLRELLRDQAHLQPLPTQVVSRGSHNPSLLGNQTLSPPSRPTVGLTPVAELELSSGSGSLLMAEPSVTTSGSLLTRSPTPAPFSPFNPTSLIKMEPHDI
SPIB, sequence (Q01892 whole entry): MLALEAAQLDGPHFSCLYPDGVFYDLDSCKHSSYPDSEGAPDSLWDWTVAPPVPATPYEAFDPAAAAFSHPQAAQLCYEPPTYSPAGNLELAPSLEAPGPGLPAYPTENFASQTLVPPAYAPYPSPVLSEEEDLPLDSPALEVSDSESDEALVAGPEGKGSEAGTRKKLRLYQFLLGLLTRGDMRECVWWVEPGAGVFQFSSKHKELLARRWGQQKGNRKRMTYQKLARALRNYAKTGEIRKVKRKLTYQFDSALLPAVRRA
ETV6, sequence (P41212 whole entry): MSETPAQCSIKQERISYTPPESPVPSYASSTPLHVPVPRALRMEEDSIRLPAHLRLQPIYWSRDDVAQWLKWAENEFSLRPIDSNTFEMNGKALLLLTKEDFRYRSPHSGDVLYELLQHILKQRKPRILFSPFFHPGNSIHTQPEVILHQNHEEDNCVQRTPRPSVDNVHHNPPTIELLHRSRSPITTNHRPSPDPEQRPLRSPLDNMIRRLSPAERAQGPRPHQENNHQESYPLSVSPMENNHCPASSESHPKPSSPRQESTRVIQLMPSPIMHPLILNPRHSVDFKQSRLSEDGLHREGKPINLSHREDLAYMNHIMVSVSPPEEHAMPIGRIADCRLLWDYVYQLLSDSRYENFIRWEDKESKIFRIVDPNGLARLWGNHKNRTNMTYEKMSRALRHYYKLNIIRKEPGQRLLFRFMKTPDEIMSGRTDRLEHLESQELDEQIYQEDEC
ETV1, sequence (P50549 whole entry): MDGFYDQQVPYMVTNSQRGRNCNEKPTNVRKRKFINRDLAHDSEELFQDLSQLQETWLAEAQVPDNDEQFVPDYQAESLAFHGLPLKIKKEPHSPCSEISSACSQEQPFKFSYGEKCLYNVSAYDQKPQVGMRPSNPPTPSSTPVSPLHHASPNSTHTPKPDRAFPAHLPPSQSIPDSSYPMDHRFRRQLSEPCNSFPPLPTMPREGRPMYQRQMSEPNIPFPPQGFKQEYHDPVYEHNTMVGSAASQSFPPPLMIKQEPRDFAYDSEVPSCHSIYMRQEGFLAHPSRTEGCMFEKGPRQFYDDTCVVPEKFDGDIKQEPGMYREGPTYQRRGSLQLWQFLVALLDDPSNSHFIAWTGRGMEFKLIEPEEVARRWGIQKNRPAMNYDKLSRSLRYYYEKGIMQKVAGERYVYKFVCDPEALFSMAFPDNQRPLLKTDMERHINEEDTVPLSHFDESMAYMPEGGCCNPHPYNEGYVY

On to TACGGT, for which the binding signal in test [1] is 1.01 fold enrichment (6-mer frequency, TF over GST control); in [2], 1.02 fold enrichment (6-mer frequency, TF over GST control); in test [3], 1.02 fold enrichment (6-mer frequency, TF over GST control); in test [4] it was 1.01 fold enrichment (6-mer frequency, TF over GST control); in test [5], 1.02 fold enrichment (6-mer frequency, TF over GST control); in test [6], 1.04 fold enrichment (6-mer frequency, TF over GST control). Further, the binding signal in [7] was 1.02 fold enrichment (6-mer frequency, TF over GST control); in [8], 1.05 fold enrichment (6-mer frequency, TF over GST control); in test [9], 1.01 fold enrichment (6-mer frequency, TF over GST control); in test [10] it was 1.1 fold enrichment (6-mer frequency, TF over GST control); in test [11], 1.04 fold enrichment (6-mer frequency, TF over GST control).

As for CAGCTA, the binding signal was 1.1 fold enrichment (6-mer frequency, TF over GST control) in [1]; 1.06 fold enrichment (6-mer frequency, TF over GST control) in test [2]; 1.03 fold enrichment (6-mer frequency, TF over GST control) in test [3]; 1.07 fold enrichment (6-mer frequency, TF over GST control) in test [4]; 1.05 fold enrichment (6-mer frequency, TF over GST control) in test [12]; 1.03 fold enrichment (6-mer frequency, TF over GST control) in [13]. Moreover, the binding signal is 1.04 fold enrichment (6-mer frequency, TF over GST control) in test [5]; 1.02 fold enrichment (6-mer frequency, TF over GST control) in test [14]; 1.01 fold enrichment (6-mer frequency, TF over GST control) in [6]; 1.07 fold enrichment (6-mer frequency, TF over GST control) in [7]; 1.03 fold enrichment (6-mer frequency, TF over GST control) in [8]; 1.08 fold enrichment (6-mer frequency, TF over GST control) in test [15]. The binding signal in test [16] is 1.05 fold enrichment (6-mer frequency, TF over GST control); in test [17] it was 1.06 fold enrichment (6-mer frequency, TF over GST control); in test [18], 1.01 fold enrichment (6-mer frequency, TF over GST control).
